For 40 compounds, AC50 and outcome results are on record in PubChem BioAssay (EPA / NIEHS).

Results filed as inconclusive are left out. Activity calls are given as the source filed them. How the source made its calls: active means hit-call score of the fitted dose curve at least 0.9, where 1 is the maximum; inconclusive means response in the unintended direction; inactive means score below 0.9.

Read-out in the assay: Cytochrome P450 2B6 (Homo sapiens) (UniProt P20813)
Nature of the assay: CLD_CYP2B6_6hr: CellzDirect (CLD) Gene Expression Assay for xenobiotic metabolism (CYP2B6) at 6 hours (AID 2283677).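 Further: actives raise CYP2B6 transcript above DMSO baseline so AC50 marks an inducer.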 On the procedure:
CLD_6hr is a cell-based, multiplexed-readout assay that uses hepatocyte, a human liver primary cell, with measurements taken at 6 hours after chemical dosing in a 96-well plate.CLD_CYP2B6_6hr is one of 16 assay component(s) measured or calculated from the CLD_6hr assay. It is designed to make measurements of mRNA induction, a form of inducible reporter, as detected with chemiluminescence signals by Quantitative Nuclease Protection Assay (qNPA) technology.Data from the assay component CLD_CYP2B6_6hr was analyzed at the endpoint, CLD_CYP2B6_6hr, in the positive analysis fitting direction relative to DMSO as the negative control and baseline of activity. Using a type of inducible reporter, gain-of-signal activity can be used to understand changes in the reporter gene as they relate to the gene CYP2B6. Furthermore, this assay endpoint can be referred to as a primary readout. To generalize the intended target to other relatable targets, this assay endpoint is annotated to the cyp intended target family, where subfamily is xenobiotic metabolism.
Human hepatocyte cultures were treated daily for two consecutive days with fresh dosing solutions containing appropriate concentrations of the 320 ToxCast chemicals (chemical identities were blinded to CellzDirect and other ToxCast collaborators), vehicle control (0.2% DMSO), and positive control inducers as summarized in Table 1. Due to the large number of treatment groups and chemicals examined, the ToxCast chemicals were divided into two groups (spanning two independent cultures of hepatocytes from separate donor preparations (Hu778: ToxCast plates 1 and 2; Hu776: ToxCast plates 3 and 4). Each preparation of human hepatocyte cultures was treated with respective vehicle control, medium only control, set of six positive controls/reference chemicals for the five hepatic receptor pathways, and a subset of eight of the ToxCast chemicals (indoxacarb, pyrithiobac-sodium, norflurazon, cyhalofop-butyl, methomyl, thiram, acetochlor, and propiconazole). These replicate data, coupled with internal replicates designed within the blinded ToxCast chemical library, provided additional data to evaluate interindividual differences between hepatocyte preparations and their potential impact on chemical profiles.Cell morphology and integrity were evaluated using phase-contrast microscopy as an indicator of hepatocyte cell health (Tyson & Green, 1987). Cultures for each treatment group (i.e., media, vehicle [0.2% DMSO], positive control inducers [multiple concentrations], and the ToxCast chemicals [multiple concentrations]) were observed and cell morphology was assessed relative to vehicle control cultures at each harvest time point (0, 6, 24, or 48 h). […] Images were evaluated at the conclusion of the study to assess changes in cell integrity and account for the effects of chemical exposure on uncharacteristic changes in concentration-dependent gene expression profiles. The results from these determinations of apparent cytotoxicity were annotated (yes/no) alongside the corresponding qNPA data for reference.At the conclusion of each treatment period, hepatocyte cultures (96-well) were washed with 1 volume of HBSS, lysed by addition of 25 ul ArrayPlate lysis buffer (HTG, Tucson, AZ), and 70 ul/well of Denaturation Oil, denatured by incubation at 95C for 10 min, and frozen at approximately -70C until analysis by nuclease protection assay (qNPA) (Roberts et al., 2007). For qNPA analysis, cell lysates were thawed at 50C for approximately 30 min, qNPA probes were added, and samples were incubated at 95C for 10 min to begin the detection process by denaturing the target RNA, dissociating the duplexes and secondary structure hybridization. At the conclusion of the hybridization period, S1 nuclease reagent was added to each sample to digest all nonprotected nucleotides at 50C for 60-90 min. […]
For `CCCN(CC)CC1COC2(CCC(C(C)(C)C)CC2)O1` (stereo not given), the AC50 is 13.4 µM (active).
With `Cc1ccc(N=CN(C)C=Nc2ccc(C)cc2C)c(C)c1`, the compound was classed as inactive.
For `CCCCC(O)(Cn1cncn1)c1ccc(Cl)cc1Cl` (stereo not given), the half-maximal activity concentration (AC50) is 2.08 µM (active).
In the case of `CCCC(=NOCC)C1=C(O)CC(CC(C)SCC)CC1=O` (stereo not given), the compound was classed as inactive.
On to `CCOP(=O)(OCC)Oc1nc(Cl)c(Cl)cc1Cl`, for which the AC50 was 7.26 µM (active).
Turning to `CC(C)=CC1C(C(=O)OCc2coc(Cc3ccccc3)c2)C1(C)C` (stereo not given), the AC50 was 7.48 µM (active).
Same read-out and setting: under `CNC(=O)Oc1cccc2ccccc12` stands 6.15 µM (active); under `COC(=O)c1c(C(F)F)nc(C(F)(F)F)c(C2=NCCS2)c1CC(C)C`, 0.277 µM (active).
In the case of `O=c1n(Cl)c(=O)n(Cl)c(=O)n1Cl`, the result was inactive.
On to `CC1(C)C(C(=O)OC(C#N)c2cccc(Oc3ccccc3)c2)C1(C)C` (stereo not given), for which the AC50 is 4.01 µM (active).
As for `Cc1c(COC(=O)[C@@H]2[C@H](/C=C(\Cl)C(F)(F)F)C2(C)C)cccc1-c1ccccc1`, the half-maximal activity concentration (AC50) is 4.27 µM (active).
As for `Cc1cnc(C2=NC(C)(C(C)C)C(=O)N2)c(C(=O)O)c1` (stereo not given), the outcome was inactive.
Same read-out and setting: under `CS(=O)(=O)c1cc(C(F)(F)F)ccc1C(=O)c1cnoc1C1CC1` stands “inactive”.
Turning to `CCCCC(C#N)(Cn1cncn1)c1ccc(Cl)cc1` (stereo not given), the AC50 was 2.77 µM (active).
The same measure, in the same setting: the result for `CCSC(=O)N1CCCCCC1` reads 2.28 µM (active).
Still for that read-out and setting: under `C=CCOC(=O)C(C)(C)OC(=O)c1cc(-n2c(=O)cc(C(F)(F)F)n(C)c2=O)ccc1Cl` stands 0.32 µM (active); under `CC(C)C1(C)N=C(c2ncccc2C(=O)O)NC1=O` (stereo not given), 0.00054 µM (active).
On the same count and under the same terms, the result for `CC(C)Oc1cccc(NC(=O)c2ccccc2C(F)(F)F)c1` reads 3.68 µM (active).
Turning to `CC(C)N1C(=O)N(c2ccccc2)CSC1=NC(C)(C)C`, the half-maximal activity concentration (AC50) was 7.11 µM (active).
In the case of `COc1ccc(-c2ccccc2)cc1NNC(=O)OC(C)C`, the half-maximal activity concentration (AC50) was 6.49 µM (active).
On the same count and under the same terms, under `N#Cc1c[nH]cc1-c1cccc2c1OC(F)(F)O2` stands 5.4 µM (active); under `CCOC(=O)C(C)OC(=O)c1cc(Oc2ccc(C(F)(F)F)cc2Cl)ccc1[N+](=O)[O-]` (stereo not given), 7.3 µM (active).
Take `COC(=O)NS(=O)(=O)c1ccc(N)cc1`: the result was inactive.
For the compound `CCOP(=S)(OCC)Oc1nc(Cl)n(C(C)C)n1`, the AC50 was 0.511 µM (active).
On the same count and under the same terms, under `CCOc1nc(F)cc2nc(S(=O)(=O)Nc3c(Cl)cccc3Cl)nn12` stands 14.4 µM (active).
For the compound `COc1cc(OC)nc(NC(=O)NS(=O)(=O)c2ncccc2OCC(F)(F)F)n1`, the compound was called inactive.
As for `N#Cc1c(Cl)cccc1Cl`, the half-maximal activity concentration (AC50) is 4.85 µM (active).
The same measure, in the same setting: under `CC(C)(C)C(=O)C(Oc1ccc(Cl)cc1)n1cncn1` (stereo not given) stands 3.95 µM (active).
On to `Nc1c(Cl)c(F)nc(OCC(=O)O)c1Cl`, for which the compound was classed as inactive.
As to `CCNP(=S)(OC)O/C(C)=C/C(=O)OC(C)C` (stereo not given), the AC50 is 0.84 µM (active).
Still for that read-out and setting: under `COC(=O)N(C(=O)N1CO[C@@]2(C(=O)OC)Cc3cc(Cl)ccc3C2=N1)c1ccc(OC(F)(F)F)cc1` stands 2.09 µM (active).
The same measure, in the same setting: the result for `Clc1cccc(C(Cl)(Cl)Cl)n1` reads 1.9 µM (active).
With `CNC(=O)N(C)c1nnc(C(C)(C)C)s1`, the compound was classed as inactive.
For `CCN(CC)C(=O)C(C)Oc1cccc2ccccc12` (stereo not given), the AC50 was 0.317 µM (active).
Turning to `OC(c1ccc(Cl)cc1)(c1ccc(Cl)cc1)C(Cl)(Cl)Cl`, the half-maximal activity concentration (AC50) is 3.96 µM (active).
Turning to `C=C(C)CN(CC)c1c([N+](=O)[O-])cc(C(F)(F)F)cc1[N+](=O)[O-]`, the outcome was inactive.
Consider `CC(C)NC(=O)N1CC(=O)N(c2cc(Cl)cc(Cl)c2)C1=O`, for which the AC50 was 20 µM (active).
In the case of `CC1(C)CCC(=Cc2ccc(Cl)cc2)C1(O)Cn1cncn1` (stereo not given), the AC50 is 1.97 µM (active).
In the case of `CC1(C)C(C=C(Cl)Cl)C1C(=O)OC(C#N)c1cccc(Oc2ccccc2)c1` (stereo not given), the AC50 is 1.54 µM (active).
For `CN=C=S`, the AC50 was 4.85 µM (active).
